Columns and labels:
[1] = test system: P. berghei liver stage (PbLuc); parameters: species or system HepG2-A16-CD81; P. berghei luciferase sporozoite infection of hepatocytes, liver stage luminescence; details: inhibitor; for PbLuc primary screen (10uM): inhibition % (n=1): 48 h
[2] = test system: HepG2-A16-CD81 hepatocytes; parameters: Uninfected hepatocyte viability, CellTiter-Glo luminescence; details: cytotoxicity primary screen, inhibitor

SMILES	PbLuc primary screen (10uM): inhibition % (n=1) [1] [%]	PbLuc primary screen (2uM): inhibition % (n=1) [1] [%]	HepG2 toxicity primary screen (10uM): inhibition % (n=1) [2] [%]
COc1ccc(-c2c(C(C)C)nn3c(N)c(C#N)nnc23)cc1 [DDD01035184]	53.1	9.631	-12.2
Cc1[nH]n(C2CCS(=O)(=O)C2)c(=O)c1Cc1cccc(Cl)c1 (stereo not drawn) [DDD01026994]	28.5	34.05	-46.865
CCc1ccc(C(C)NC(=O)CCC2=NC(=C3N=CN=N3)NO2)cc1 (stereo not drawn) [DDD01068289]	38.8	-21.47	-1.98
Cc1[nH]n(C2CCCCC2)c2nc(C(C)(C)CN3CCOCC3)nc1-2 [DDD01254749]	-16.9	48.54	-3.64
COc1cccc(F)c1-c1nc2c(C3CC3)[nH]n(C)c-2n1 [DDD01246655]	-18.5	21.14	0.271
Cc1nnsc1C(=O)N1CCCCC1c1cc2[nH]c(C)c(C)c(=O)n2n1 (stereo not drawn) [DDD01059036]	19.3	-26.26	-5.93
Cc1nc(=O)cc(CCNC(=O)CC[C@@H]2CCCN3CCCC[C@H]23)[nH]1 [DDD01256003]	44.8	42.6913	0.956
Cc1ncsc1C(=O)N1CCCCC1c1cc2[nH]c(C)c(C)c(=O)n2n1 (stereo not drawn) [DDD01059037]	-26.2	11.32	-8.94
O=C(CNC(=O)N1CCc2c([nH]c3ccc(Cl)cc23)C1)N1CCOCC1 [DDD01035668]	18.2	-2.915	8.32
Cn1ccc(C(=O)N2CCCC(c3cc(=O)n(C)[nH]3)C2)n1 (stereo not drawn) [DDD01060541]	36.4	2.044	-13.7
CCCc1nn(C)c(N)c1-c1ccc2c(c1)OCO2 [DDD01074641]	27.6	5.918	-51.45
CCn1[nH]cc2nc(-c3ccc(OC)c(COC)c3)nc1-2 [DDD01253750]	-45.8	0.5819	6.34
CCc1c(C)nn2c(=O)cc(C3CCN(C(=O)c4cnn(C)c4)C3)[nH]c12 (stereo not drawn) [DDD01056908]	9.3875	-18.64	4.85
Cc1[nH]n(Cc2ccc(F)cc2)c2nnc(N)c1-2 [DDD01012470]	78.2	11.14	1.11
Cc1ncc(CN2CCc3[nH]c4cc(C(C)(C)C)nn4c(=O)c3C2)n1C [DDD01058400]	-12.3	26.69	8.62
COc1cc(OC)c(-c2nc3c(C4CC4)[nH]n(C)c-3n2)cc1OC [DDD01244474]	41.8	-47.16	-5.02
Cc1ncc(CN2CCc3c([nH]c4cc(C5CC5)nn4c3=O)C2)n1C [DDD01058398]	47.1	42.53	6.62
CCCn1ncc(-c2nc3c[nH]n(CC)c-3n2)c1C [DDD01252709]	-42.8	-36.8	4.05
COc1ccc(F)cc1-c1nc2c(C3CC3)[nH]n(C)c-2n1 [DDD01250494]	-12.1	-45.41	-2.18
CCc1c(C)[nH]c2cc(C3CCN(Cc4cccnc4)C3)nn2c1=O (stereo not drawn) [DDD01060570]	-33.4	31.56	-25.4
Cc1[nH]n(-c2ccc(F)cc2)c2nnc(N)c1-2 [DDD01065623]	46.4	39.0185	13.6
COc1ccc(-c2c(C)nn3c(N)c(C#N)nnc23)cc1 [DDD01035158]	3.19	-31.95	-8.26
CCc1cc(=O)n2nc(C3CCN(C(=O)c4ccncc4)CC3)cc2[nH]1 [DDD01057177]	32.85	-9.67	3.51
COc1cc2c(cc1-c1nc3c[nH]n(C(C)C)c-3n1)OCO2 [DDD01249461]	7.31	60.13	-6.85
CCc1c(C)[nH]c2cc(C3CCN(Cc4ccc(F)cc4)C3)nn2c1=O (stereo not drawn) [DDD01060568]	66.5	40.31	-18.6
Cc1cc(=O)n(-c2ccc3nnc(C)n3n2)[nH]1 [DDD01038570]	6.83	18.99	9.24
CCc1nn(C)c(N)c1-c1ccc2c(c1)OCO2 [DDD01074639]	53.6	37.53	-45.08
Clc1cccc(-c2cccc(N3CCC(NC4CCOCC4)CC3)c2)c1 [DDD01252000]	84	-46.68	-4.24
CCc1c(C)nn2c(=O)cc(C3CCN(C(=O)c4ccccn4)C3)[nH]c12 (stereo not drawn) [DDD01056906]	44.95	-16.2	6.7

Source: paper PMC7155171, “Probing the Open Global Health Chemical Diversity Library for Multistage-Active Starting Points for Next-Generation Antimalarials” (ACS Infectious Diseases, 2020)
